Results from PubChem BioAssay AID651640 (Broad Institute, 2012).
The whole screen tested about 350,000 compounds, of which about 6,000 (1.7%) were called active. Not shown: some 5% with an inconclusive outcome. Many of the other results were omitted from the sample, so actives are more common in it than they were. Unmarked numbers belong to inactive results. Cut-off read from the data, not from the text of the source: active = CPE inhibition above about 20% (passing the limit was not always enough); inconclusive = no clear call, values can overlap the other calls; tested in BHK-21 cells.

Assay: inhibitors of DENV2 cytopathic effect, primary screen, cell-based, plate reader, single concentration (AID 651640);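 note: 0% = median of neutral control wells and 100% = median of positive control wells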
Conditions: DENV2-infected cells, cytopathic effect rescue, at 9.99 µM, hits give high values
Work on `COc1ccc(NC(=O)Nc2ccc3c(c2)C(=O)N([C@@H](C)CO)C[C@H](C)[C@@H](CN(C)C(=O)Nc2cccc4ccccc24)OCCCC[C@@H](C)O3)cc1` yielded a CPE inhibition of -3.89%.
Work on `CN1c2ccc(-c3ccccc3)cc2[C@@H]2[C@@H](CCN2C(=O)c2ccccc2F)[C@@H]1CO` yielded a CPE inhibition of 1.36%.
`COC(=O)[C@]12C[C@H](CC(=O)N3CCN(C(=O)C4CC4)CC3)C(=O)N(Cc3ccc4c(c3)OCO4)C1=C[C@H](C(C)(C)C)O[C@@H]2C` showed a CPE inhibition of 0.269%.
`C[C@@H]1CCCCO[C@@H](CN(C)S(=O)(=O)c2cccs2)[C@@H](C)CN([C@H](C)CO)C(=O)c2cc(NC(=O)Nc3ccc4c(c3)OCO4)ccc2O1` showed a CPE inhibition of -1.49%.
`O=C(C[C@@H]1CC[C@@H]2[C@H](COC[C@H](O)CN2S(=O)(=O)c2ccc(Cl)cc2)O1)N[C@@H]1CCN(Cc2ccccc2)C1` showed a CPE inhibition of 3.99%.
Work on `C[C@@H]1CCCCO[C@@H](CN(C)C(=O)Nc2ccc(F)cc2)[C@H](C)CN([C@@H](C)CO)C(=O)c2cc(NS(=O)(=O)c3ccccc3)ccc2O1` yielded a CPE inhibition of -1.25%.
In the case of `COCCn1c(SCC(=O)Nc2ccccc2F)nc2c(c1=O)SCC2`, the CPE inhibition is reported as 69.8% (active).
With `C[C@@H]1CCCCO[C@H](CN(C)S(=O)(=O)c2cccs2)[C@@H](C)CN([C@@H](C)CO)C(=O)c2cc(NC(=O)Nc3ccc4c(c3)OCO4)ccc2O1` the CPE inhibition was 2.44%.
In the case of `C/C=C/c1ccc([C@@H]2[C@@H](CN(C)C(C)=O)N(C(=O)C3CC3)[C@H]2CO)cc1`, the CPE inhibition is reported as 41.4% (active).
With `Cc1ccc(F)cc1S(=O)(=O)N[C@@H]1CCN(Cc2ccc(-c3ccccc3)cc2)C1` the CPE inhibition was -7.61%.
Work on `O=C(C[C@@H]1C=C[C@@H](NC(=O)c2ccccn2)[C@@H](CO)O1)NCc1cc(F)cc(F)c1` yielded a CPE inhibition of -1.09%.
For `O=C(COc1ccccc1)Nc1ccc(N2CCN(C(=O)c3cccs3)CC2)cc1`, the CPE inhibition was 21.9% (active).
Compound `C[C@@H]1CN([C@@H](C)CO)C(=O)c2cc(NC(=O)Nc3ccc(C(F)(F)F)cc3)ccc2O[C@@H](C)CCCCO[C@@H]1CN(C)C(=O)Nc1cccc2ccccc12` has a CPE inhibition of -5.51%.
Compound `Cc1cccc(C)c1NC(=O)CNC(=O)c1ccc(N2CCOCC2)c([N+](=O)[O-])c1` has a CPE inhibition of -8.12%.
For `COc1cc2c(=O)n(C)c3ccccc3c2cc1OC`, the CPE inhibition was 0.702%.
`Cc1ccccc1-c1ccc([C@@H]2[C@@H](CO)N3CCCCN(C(=O)Nc4cccc(F)c4)C[C@H]23)cc1` gave a CPE inhibition of -1.69%.
For `O=C(C[C@H]1CC[C@@H](NC(=O)CC2CC2)[C@@H](CO)O1)NCc1ccccc1`, the CPE inhibition was 3.95%.
`COc1ccccc1CNC(=O)C[C@@H]1C[C@@H]2c3cc(NC(=O)C4CCOCC4)ccc3O[C@@H]2[C@@H](CO)O1` showed a CPE inhibition of 2.24%.
`CCC(=O)N1CC2(C1)[C@H](c1ccccc1)[C@@H](CO)N2C(=O)c1ccccc1` showed a CPE inhibition of -0.875%.
Compound `O=C(CN1CCC(NC(=O)Nc2ccccc2)CC1)Nc1cccc([N+](=O)[O-])c1` has a CPE inhibition of -9.16%.
`COc1ccc(-c2cc(NC=O)c3ncc(-c4cccc(C(=O)N(C)C)c4)n3c2)c(OC)c1` showed a CPE inhibition of -8.87%.
`C[C@@H]1CN([C@@H](C)CO)C(=O)c2cc(NC(=O)CCN3CCOCC3)ccc2O[C@H]1CN(C)C(=O)NC1CCCCC1` showed a CPE inhibition of -3.33%.
For `COc1ccc(C#Cc2ccc3c(c2)[C@]2(C(=O)N3)[C@H](C(=O)N3CCCCCCC3)[C@H]3C(=O)O[C@H](c4ccccc4)[C@H](c4ccccc4)N3[C@@H]2c2ccc(O)cc2)cc1`, the CPE inhibition was 16.4%.
For `CCCNC(=O)N1[C@@H]2CN(C)c3ccccc3[C@@H]2[C@@H]1CO`, the CPE inhibition was -0.141%.
In the case of `O=C(C1CCCCC1)N1[C@H](CO)[C@@H](c2ccccc2)C12CN(Cc1cccc(Cl)c1)C2`, the CPE inhibition is reported as 27.1% (active).
With `C[C@@H]1CN([C@H](C)CO)C(=O)c2cc(NC(=O)c3ccccc3)ccc2O[C@@H](C)CCCCO[C@H]1CN(C)S(=O)(=O)c1ccccc1` the CPE inhibition was -7.35%.
In the case of `Cc1ccccc1S(=O)(=O)N1CC(=O)N2[C@H](CO)[C@H](c3ccc(C#CC4CC4)cc3)[C@@H]2C1`, the CPE inhibition is reported as 5.14%.
For `CC(C)C1C(=O)N(Cc2cn(CCC3OCCO3)nn2)CCS(=O)(=O)N1Cc1ccc(-c2ccccc2C(F)(F)F)cc1` (configuration not stated), the CPE inhibition was -6.47%.
`COC(=O)C[C@H]1CC[C@H]2[C@@H](COc3ccc(NC(=O)C4CC4)cc3C(=O)N2C)O1` gave a CPE inhibition of -4.57%.
With `COc1ccc(NC(=O)N(C)C[C@H]2OCCCC[C@H](C)Oc3ccc(NC(=O)NC4CCCCC4)cc3C(=O)N([C@@H](C)CO)C[C@@H]2C)cc1` the CPE inhibition was 76.4% (active).
In the case of `CCCN(C)C[C@H]1Oc2ncc(-c3ccccc3OC)cc2C(=O)N([C@H](C)CO)C[C@@H]1C`, the CPE inhibition is reported as 14.5%.
In the case of `CC(C)NC(=O)Nc1ccc2c(c1)C(=O)N(C)[C@H]1CC[C@H](CC(=O)NCC3CCCCC3)O[C@@H]1CO2`, the CPE inhibition is reported as -11%.
`C[C@H]1CCCCO[C@H](CN(C)S(=O)(=O)c2ccc(F)cc2)[C@@H](C)CN([C@@H](C)CO)C(=O)c2cc(NS(=O)(=O)c3cn(C)cn3)ccc2O1` showed a CPE inhibition of 12.6%.
For `C[C@H]1CN([C@@H](C)CO)C(=O)Cc2cc(NC(=O)Nc3cccc4ccccc34)ccc2O[C@H]1CN(C)CC1CC1`, the CPE inhibition was 2.69%.
Work on `Cc1noc(C)c1S(=O)(=O)Nc1ccc2c(c1)C(=O)N([C@@H](C)CO)C[C@H](C)[C@H](CN(C)C(=O)Nc1ccc(C(F)(F)F)cc1)O2` yielded a CPE inhibition of -2.38%.
In the case of `CN(C)CC(=O)N1[C@H](C(=O)NC2CCC2)[C@@H](CO)[C@@H]2Cn3c(ccc(-c4ccc(F)cc4)c3=O)[C@@H]21`, the CPE inhibition is reported as 2.93%.
With `Cc1cc(C(=O)O)ccc1[N+](=O)[O-]` the CPE inhibition was -17.9%.
Compound `C[C@@H](NC(=O)C[C@H]1CC[C@H]2[C@@H](COC[C@@H](O)CN2C(=O)Nc2ccccc2)O1)c1ccccc1` has a CPE inhibition of -9.46%.
Compound `CCCC#Cc1ccc([C@@H]2[C@H](CO)N3CCCCN(S(=O)(=O)c4ccccc4F)C[C@@H]23)cc1` has a CPE inhibition of -29.1%.
Compound `C[C@H]1CN([C@@H](C)CO)C(=O)c2cc(Br)cnc2O[C@H]1CN(C)CC1CCCC1` has a CPE inhibition of 7.93%.
For `CN1C[C@@H]2[C@H](c3ccccc31)[C@H](CO)N2C(=O)Nc1ccc(F)cc1`, the CPE inhibition was -5.89%.
Work on `O=C([C@@H]1[C@@H](CO)[C@@H]2Cn3c(ccc(-c4cncnc4)c3=O)[C@@H]2N1C(=O)C1CCC1)N1CCCCC1` yielded a CPE inhibition of -0.056%.
In the case of `C[C@@H]1CN([C@@H](C)CO)C(=O)c2cc(C#CCc3ccccc3)cnc2O[C@@H]1CN(C)C(=O)C1CCOCC1`, the CPE inhibition is reported as 95.4% (active).
With `CC=Cc1ccc2n(c1=O)C[C@H]1[C@H](CO)[C@@H](C(=O)N3CCCCC3)N(Cc3ccccn3)[C@@H]21` (mixture of isomers) the CPE inhibition was 14.3%.
In the case of `CCC(=O)N1C[C@@H](O)COC[C@H]2O[C@H](CC(=O)NCC3CCCCC3)CC[C@@H]21`, the CPE inhibition is reported as -3.58%.
With `CC(C)NC(=O)N(C)C[C@H]1Oc2c(NC(=O)Nc3ccc(F)cc3)cccc2C(=O)N([C@@H](C)CO)C[C@@H]1C` the CPE inhibition was 10.9%.
In the case of `COc1ccc(NC(=O)N(C)C[C@@H]2OCCCC[C@@H](C)Oc3ccc(NS(=O)(=O)c4ccc(Cl)cc4)cc3C(=O)N([C@H](C)CO)C[C@H]2C)cc1`, the CPE inhibition is reported as 37.6% (active).
With `O=C(Cc1ccncc1)N1C[C@@H]2N[C@H](C1)C2c1ccc(-c2ccc(F)cc2)cc1` (some centres not stated) the CPE inhibition was 21.5% (active).
With `CCCNC(=O)N1CC2(C1)[C@H](c1ccccc1)[C@@H](CO)N2Cc1cccc(Cl)c1` the CPE inhibition was -0.258%.
With `CO[C@@H]1CN(C)C(=O)c2ccc(NC(=O)Nc3ccccc3)cc2OC[C@H](C)N(C(=O)CC2CC2)C[C@@H]1C` the CPE inhibition was -5.7%.
For `COc1ccc(NC(=O)Nc2ccc3c(c2)C(=O)N([C@@H](C)CO)C[C@@H](C)[C@@H](CN(C)S(=O)(=O)c2ccc(C)cc2)OCCCC[C@H](C)O3)cc1`, the CPE inhibition was -2.48%.
Compound `C[C@@H]1CN([C@H](C)CO)S(=O)(=O)c2ccc(C#C[C@@H](C)O)cc2O[C@H]1CN(C)C(=O)CC1CC1` has a CPE inhibition of -1.93%.
`CCOC(=O)[C@H]1[C@H]2COc3cc(OC)ccc3[C@@H]2N2C(=O)CN(Cc3ccc(Cl)cc3)C(=O)[C@@]12C` showed a CPE inhibition of -5.6%.
`Cc1ccc(S(=O)(=O)N[C@H]2C=C[C@@H](CC(=O)NCCc3ccncc3)O[C@@H]2CO)cc1` gave a CPE inhibition of -2.51%.
Work on `CC(=O)N1CC2(C1)[C@@H](c1ccccc1)[C@@H](CO)N2C(=O)c1cnccn1` yielded a CPE inhibition of -5.39%.
In the case of `C[C@@H]1CN([C@@H](C)CO)C(=O)Cc2cc(NC(=O)CCCCCC(=O)Nc3ccccc3N)ccc2O[C@H]1CN(C)Cc1ccc(Cl)c(Cl)c1`, the CPE inhibition is reported as 35.5% (active).
Work on `O=C(NCc1ccccc1Cl)[C@H]1[C@H](CO)[C@H]2Cn3c(cccc3=O)[C@H]2N1C(=O)C1CCC1` yielded a CPE inhibition of -3.74%.
In the case of `C[C@@H]1CN([C@H](C)CO)C(=O)Cc2cc(NC(=O)C3CCCCC3)ccc2O[C@@H]1CN(C)Cc1ccc(C(F)(F)F)cc1`, the CPE inhibition is reported as 31.3% (active).
Compound `C[C@@H](NC(=O)C[C@@H]1C[C@@H]2c3cc(NC(=O)c4cccnc4)ccc3O[C@@H]2[C@H](CO)O1)c1ccccc1` has a CPE inhibition of -1.39%.
For `C[C@H](O)C#Cc1ccc([C@@H]2[C@@H](CO)N3CCCCN(C(=O)c4ccc(F)cc4)C[C@H]23)cc1`, the CPE inhibition was 4.05%.
For `C/C=C/c1ccc2c(c1)O[C@@H](CN(C)C(=O)Cc1ccccn1)[C@@H](C)CN([C@H](C)CO)S2(=O)=O`, the CPE inhibition was 3.81%.
With `O=C(NC1CCCCC1)C1CC(=O)N(CCc2ccccc2)C1` (configuration not stated) the CPE inhibition was -1.18%.
Compound `COc1ccc2c3c(n(C)c2c1)[C@@H](CO)N(C(C)=O)CC31CCN(Cc2nccs2)CC1` has a CPE inhibition of -1.04%.
`CC(C)NC(=O)N(C)C[C@@H]1Oc2ncc(C3=CCCCC3)cc2C(=O)N([C@H](C)CO)C[C@@H]1C` gave a CPE inhibition of 4.71%.
In the case of `COc1ccc(C#Cc2ccc3c(c2)[C@H]2[C@H](CCN2Cc2nccs2)[C@@H](CO)N3)cc1`, the CPE inhibition is reported as 27.7% (active).
In the case of `CCC(=O)N(C)C[C@H]1Oc2cc(C#CCOC)ccc2S(=O)(=O)N([C@H](C)CO)C[C@H]1C`, the CPE inhibition is reported as 77.3% (active).
`CCCC(=O)Nc1ccc2c(c1)C(=O)N(C)[C@H]1CC[C@@H](CC(=O)NCc3ccccc3)O[C@@H]1CO2` showed a CPE inhibition of -7.15%.
